Inconclusive results are not listed. A number with no mark means an inactive call. Calls come from the whole dose curve; as a rule, active = well fitted cell-killing curve with a large enough effect in the repeat runs; inconclusive = weak or mixed curves; inactive = no such curve, though single readings can be large or run the other way.
% is set by controls: 0 for no effect and ±100 for the full control effect.

The nature of the assay: qHTS assay to identify small molecule agonists of the peroxisome proliferator-activated receptor delta (PPARd) signaling pathway - cell viability counter screen (AID 743211). Note: nearly all actives have a fitted effect of over 55% in size. To be noted: PPARd-bla HEK293H viability, CellTiter-Glo luminescence, 17 h; series mostly up to 62.6 µM; activity change, negative = cytotoxicity: at the top concentration. Put shortly: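 Counter screen for cytotoxicity run in parallel with the PPARd reporter screen. Beta-lactamase reporter HEK293H cells exposed to compounds 17 h; ATP-based CellTiter-Glo luminescence quantified viability.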
For `COC(=O)/C=C(\C)CCC=C(C)C`, the “activity change, negative = cytotoxicity” value is -9.34%. Take `CNC(C)=O`: the “activity change, negative = cytotoxicity” value was 0.429%. With `CC(=O)c1ccc2ccc3ccccc3c2c1` the figure was 1.67%; with `CCN1CCN(C(=O)N[C@@H](C(=O)N[C@@H]2C(=O)N3[C@@H]2SC(C)(C)[C@H]3C(=O)O)c2ccccc2)C(=O)C1=O`, -0.256%. With `CC(=O)Nc1ccc(OCCOCCOc2ccc(NC(C)=O)cc2)cc1` the figure was 3.48%. With `Cc1ccc(NC(N)=O)cc1` the figure was 2.59% [at 81.1 µM]; with `CC(C)(C)c1ccc(N)cc1`, -0.959%; with `Clc1cc(Cl)c(Cl)c(Cl)c1Cl`, 14.8%. As for `CC(CC(=O)Cl)CC(C)(C)C` (stereo unspecified), the “activity change, negative = cytotoxicity” value was 7.84% [at 81.1 µM]. With `NNC(=O)CCCCC(=O)NN` the figure was 0.743%; with `COCCCOc1cc(C[C@@H](C[C@H](N)[C@@H](O)C[C@H](C(=O)NCC(C)(C)C(N)=O)C(C)C)C(C)C)ccc1OC`, 0.651%. With `CCCCS` the figure was 7.85% [at 81.1 µM]; with `C[Si](C)(C)O[Si](O)(O)O`, 7%. With `O=C(O)Cc1c(Cl)ccc(Cl)c1Cl` the figure was 1.05%. In the case of `CCCCCCCCCCCBr`, the “activity change, negative = cytotoxicity” value was 10.2%. With `CC(C)(O)c1ccc(C(C)(C)O)cc1` the figure was 5.97%; with `Cc1cc(C)c(C)c(C)c1`, 13.4%. With `CC(CN1CC(=O)NC(=O)C1)N1CC(=O)NC(=O)C1` (stereo unspecified) the figure was 2.29%; with `Cc1ccc(Br)cc1`, -11.6%; with `CC(=O)OC/C=C(/C)CCC=C(C)C`, 2.22%. As to `CCCCCCCCCCCCCCBr`, the “activity change, negative = cytotoxicity” value was 5.21% [at 81.1 µM]. With `NCC1CCC(C(=O)Oc2ccc(CCC(=O)O)cc2)CC1` (stereo unspecified) the figure was 5.87%. With `CN(C)c1ccncc1` the figure was -4.86%; with `Cc1cc(C)c(N)c(Cl)c1`, -2.95%. On to `CC(C)CC(O)Cc1ccccc1` (stereo unspecified), for which the “activity change, negative = cytotoxicity” value was -2.33%.

`O=C(O)/C=C(\CC(=O)O)C(=O)O`: the “activity change, negative = cytotoxicity” value was 0.451%.

For the origin of these results see PubChem BioAssay (Tox21).
